Measurements taken from the supplement of paper PMC10849652.
The full data set covers some 7,900 targets. This sample favours those with a hit. About 0.6% of all pairs of compound and target were hits.

How the values were obtained:
Assay in all cases: log2 fold change, soluble protein after heating vs DMSO (PISA); higher = thermal stabilisation; K562 cells, 10 uM, 30 min; active = over 0.2 and 3.5 SD of the protein, either way, in both replicates (recomputed)
[1] = compound: COC1=CC=C(C=C1)CN2C=CC3=C2C=C(C=C3)C(=O)NO
How it was run: (§1)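 Soluble protein was defined as the supernatant after 21,000xg for 90 min. It came from K562 cells at 2×10^6 cells/mL given 10 μM compound for 30 min, heated in aliquots for 3 min across 48°C-58°C, pooled, and extracted in PBS with 0.5% NP-40 at 4°C, and was quantified by TMTpro 16plex LC-MS/MS with equalised channel sums. Thermal stability against control samples, from duplicates, is reported as log2 fold change.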

[2] = compound: CON(C)C(=O)N1N=C(c2cc(F)ccc2F)S[C@@]1(CCCN)c1ccccc1 [filanesib]
How it was run: as §1

[3] = compound: CO[C@H]1C[C@@H]2CC[C@@H](C)[C@@](O)(O2)C(=O)C(=O)N2CCCC[C@H]2C(=O)O[C@H]([C@H](C)C[C@@H]2CC[C@H](n3cnnn3)[C@H](OC)C2)CC(=O)[C@H](C)/C=C(\C)[C@@H](O)[C@@H](OC)C(=O)[C@H](C)C[C@H](C)/C=C/C=C/C=C/1C [zotarolimus]
How it was run: as §1

[4] = compound: COc1cc(C(=O)O)ccc1NC(=O)[C@@H]1N[C@@H](CC(C)(C)C)[C@](C#N)(c2ccc(Cl)cc2F)[C@H]1c1cccc(Cl)c1F [idasanutlin]
How it was run: as §1

[5] = compound: COc1cc(Nc2ncc3c(n2)-c2ccc(Cl)cc2C(c2c(F)cccc2OC)=NC3)ccc1C(=O)O [alisertib]
How it was run: as §1

[6] = compound: COc1cc2nc(-c3cc(F)ccc3O)nc(N[C@@H]3CNC[C@H]3C(C)(C)O)c2cc1OC
How it was run: as §1

[7] = compound: COc1cc2ncnc(Nc3ccc(F)c(Cl)c3)c2cc1OCCCN1CCOCC1 [gefitinib]
How it was run: as §1

[8] = compound: COc1cccc2cc(-c3nc([C@H]4CC[C@H](C(=O)O)CC4)n4ncnc(N)c34)[nH]c12
How it was run: as §1

[9] = compound: CS(=O)(=O)CCNCc1ccc(-c2ccc3ncnc(Nc4ccc(OCc5cccc(F)c5)c(Cl)c4)c3c2)o1 [lapatinib]
How it was run: as §1

[10] = compound: CS(=O)(=O)N1CCN(Cc2cc3nc(-c4cccc5[nH]ncc45)nc(N4CCOCC4)c3s2)CC1 [pictilisib]
How it was run: as §1

[11] = compound: CS(=O)(=O)c1ccc(-c2cnc(N)c(C(=O)Nc3ccccc3)n2)cc1
How it was run: as §1

[12] = compound: C[C@@H](Oc1cc(-c2cnn(C3CCNCC3)c2)cnc1N)c1c(Cl)ccc(F)c1Cl [crizotinib]
How it was run: as §1

[13] = compound: C[C@@H]1COCCN1C2=NC(=NC(=C2)C3(CC3)S(=O)(=O)C)C4=C5C=CNC5=CC=C4
How it was run: as §1

[14] = compound: C[C@H](C1=CC=C(C=C1)C(=O)NC2=C3C=CNC3=NC=C2)N
How it was run: as §1

[15] = compound: C[C@H](Nc1ncnc2nc[nH]c12)c1cc2cccc(Cl)c2c(=O)n1-c1ccccc1 [duvelisib]
How it was run: as §1

[16] = compound: Cc1cc(Nc2cc(CN3CCOCC3)c3nc(C)c(Cc4ccc(Cl)cc4F)n3n2)n[nH]1 [gandotinib]
How it was run: as §1

[17] = compound: Cc1cc(Nc2cc(N3CCN(C)CC3)nc(Sc3ccc(NC(=O)C4CC4)cc3)n2)n[nH]1 [tozasertib]
How it was run: as §1

[18] = compound: Cc1cc(SCc2sc(-c3ccc(C(F)(F)F)cc3)nc2C)ccc1OCC(=O)O
How it was run: as §1

[19] = compound: Cc1ccc(-n2nc(C(C)(C)C)cc2NC(=O)Nc2ccc(OCCN3CCOCC3)c3ccccc23)cc1 [doramapimod]
How it was run: as §1

[20] = compound: Cc1ccc(C(=O)N(CCCN)[C@@H](c2nc3cc(Cl)ccc3c(=O)n2Cc2ccccc2)C(C)C)cc1 [ispinesib]
How it was run: as §1

Measured: log2 fold change

INPP5B (UniProt P32019)
Sequence of UniProt P32019 (P32019 whole entry, looked up): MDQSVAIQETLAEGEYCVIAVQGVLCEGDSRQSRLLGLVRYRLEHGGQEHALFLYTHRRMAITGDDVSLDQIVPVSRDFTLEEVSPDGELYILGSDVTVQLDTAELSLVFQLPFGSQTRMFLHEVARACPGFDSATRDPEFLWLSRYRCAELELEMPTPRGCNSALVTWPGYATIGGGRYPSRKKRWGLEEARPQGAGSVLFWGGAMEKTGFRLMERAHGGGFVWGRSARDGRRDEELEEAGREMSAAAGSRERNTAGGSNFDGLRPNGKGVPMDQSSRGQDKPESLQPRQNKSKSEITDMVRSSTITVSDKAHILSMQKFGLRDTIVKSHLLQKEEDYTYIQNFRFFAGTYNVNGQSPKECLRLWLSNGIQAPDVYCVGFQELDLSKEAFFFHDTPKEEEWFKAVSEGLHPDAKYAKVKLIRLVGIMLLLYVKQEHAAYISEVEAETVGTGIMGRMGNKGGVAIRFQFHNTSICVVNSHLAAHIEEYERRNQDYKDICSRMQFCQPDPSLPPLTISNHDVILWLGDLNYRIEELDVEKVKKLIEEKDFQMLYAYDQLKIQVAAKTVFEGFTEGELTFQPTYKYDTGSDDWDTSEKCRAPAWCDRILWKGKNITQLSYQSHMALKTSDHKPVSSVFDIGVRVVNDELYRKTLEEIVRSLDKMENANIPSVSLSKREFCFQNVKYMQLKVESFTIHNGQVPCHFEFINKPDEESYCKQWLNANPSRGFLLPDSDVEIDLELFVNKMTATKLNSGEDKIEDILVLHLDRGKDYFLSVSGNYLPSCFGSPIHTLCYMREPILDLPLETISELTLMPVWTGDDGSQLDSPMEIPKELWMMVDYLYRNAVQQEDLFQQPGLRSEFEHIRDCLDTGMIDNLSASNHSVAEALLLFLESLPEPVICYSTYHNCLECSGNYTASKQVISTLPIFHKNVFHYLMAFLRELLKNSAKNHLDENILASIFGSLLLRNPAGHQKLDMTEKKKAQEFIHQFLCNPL
inactive: [1] 0 | [2] -0.015 | [3] 0.002 | [4] -0.003 | [5] 0.03 | [6] 0.052 | [7] -0.008 | [8] -0.043 | [9] 0.006 | [10] 0.04 | [11] 0.057 | [12] -0.096 | [13] -0.02 | [14] 0.042 | [15] -0.045 | [16] 0.017 | [17] 0.151 | [18] 0.029 | [19] 0.095 | [20] -0.005

LMF2 (UniProt Q9BU23)
Sequence of UniProt Q9BU23 (Q9BU23 whole entry, looked up): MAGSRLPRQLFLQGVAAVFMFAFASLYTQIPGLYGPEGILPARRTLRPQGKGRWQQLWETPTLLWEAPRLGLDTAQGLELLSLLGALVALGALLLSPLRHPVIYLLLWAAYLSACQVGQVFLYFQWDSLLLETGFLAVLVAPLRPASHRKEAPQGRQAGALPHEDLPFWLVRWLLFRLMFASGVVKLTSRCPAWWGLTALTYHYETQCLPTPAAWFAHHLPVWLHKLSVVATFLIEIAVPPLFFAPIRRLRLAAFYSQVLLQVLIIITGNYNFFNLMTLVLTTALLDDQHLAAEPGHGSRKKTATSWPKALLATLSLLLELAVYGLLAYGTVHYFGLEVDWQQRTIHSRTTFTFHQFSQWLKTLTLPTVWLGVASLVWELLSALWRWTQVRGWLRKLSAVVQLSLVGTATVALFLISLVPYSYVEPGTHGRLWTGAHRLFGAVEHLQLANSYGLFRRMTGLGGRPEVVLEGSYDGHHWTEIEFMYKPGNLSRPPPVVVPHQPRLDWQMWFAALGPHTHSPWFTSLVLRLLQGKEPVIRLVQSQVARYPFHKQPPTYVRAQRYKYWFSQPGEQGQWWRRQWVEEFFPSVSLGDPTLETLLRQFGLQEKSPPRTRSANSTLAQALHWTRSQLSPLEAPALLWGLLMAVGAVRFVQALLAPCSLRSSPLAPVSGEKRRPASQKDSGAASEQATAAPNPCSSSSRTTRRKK
inactive: [1] -0.041 | [2] -0.011 | [3] -0.027 | [4] -0.02 | [5] -0.025 | [6] -0.014 | [7] 0.013 | [8] -0.021 | [9] 0.062 | [10] -0.095 | [11] 0.039 | [12] 0.016 | [13] -0.05 | [14] 0.053 | [15] 0.002 | [16] 0.023 | [17] 0.088 | [18] 0.023 | [19] 0.046 | [20] -0.075

ILVBL (UniProt A1L0T0)
Sequence of UniProt A1L0T0 (A1L0T0 whole entry, looked up): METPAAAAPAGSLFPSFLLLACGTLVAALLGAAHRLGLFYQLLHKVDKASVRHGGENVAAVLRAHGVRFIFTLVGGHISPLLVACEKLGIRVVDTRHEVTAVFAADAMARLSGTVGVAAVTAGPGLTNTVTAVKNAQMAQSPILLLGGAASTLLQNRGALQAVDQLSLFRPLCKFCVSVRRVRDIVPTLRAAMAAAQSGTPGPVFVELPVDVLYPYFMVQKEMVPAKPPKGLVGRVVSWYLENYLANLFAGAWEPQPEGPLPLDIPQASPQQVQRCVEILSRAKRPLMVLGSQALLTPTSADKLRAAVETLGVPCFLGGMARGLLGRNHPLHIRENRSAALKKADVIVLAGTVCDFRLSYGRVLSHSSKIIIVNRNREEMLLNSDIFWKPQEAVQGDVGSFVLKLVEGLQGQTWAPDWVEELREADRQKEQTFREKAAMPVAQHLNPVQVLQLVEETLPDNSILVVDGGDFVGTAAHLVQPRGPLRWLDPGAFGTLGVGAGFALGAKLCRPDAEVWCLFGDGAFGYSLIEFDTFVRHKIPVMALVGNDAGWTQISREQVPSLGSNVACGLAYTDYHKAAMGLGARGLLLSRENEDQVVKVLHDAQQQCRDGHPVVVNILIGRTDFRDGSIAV
active: [20] 0.213
inactive: [1] -0.008 | [2] 0.006 | [3] 0.072 | [4] -0.106 | [5] -0.088 | [6] -0.001 | [7] 0.075 | [8] 0.082 | [9] -0.011 | [10] 0.031 | [11] 0.055 | [12] 0 | [13] 0.058 | [14] 0.061 | [15] 0.106 | [16] 0.02 | [17] -0.067 | [18] -0.005 | [19] -0.003

MIER1 isoform 12 (UniProt Q8N108)
Sequence of UniProt Q8N108 (Q8N108 whole entry, looked up): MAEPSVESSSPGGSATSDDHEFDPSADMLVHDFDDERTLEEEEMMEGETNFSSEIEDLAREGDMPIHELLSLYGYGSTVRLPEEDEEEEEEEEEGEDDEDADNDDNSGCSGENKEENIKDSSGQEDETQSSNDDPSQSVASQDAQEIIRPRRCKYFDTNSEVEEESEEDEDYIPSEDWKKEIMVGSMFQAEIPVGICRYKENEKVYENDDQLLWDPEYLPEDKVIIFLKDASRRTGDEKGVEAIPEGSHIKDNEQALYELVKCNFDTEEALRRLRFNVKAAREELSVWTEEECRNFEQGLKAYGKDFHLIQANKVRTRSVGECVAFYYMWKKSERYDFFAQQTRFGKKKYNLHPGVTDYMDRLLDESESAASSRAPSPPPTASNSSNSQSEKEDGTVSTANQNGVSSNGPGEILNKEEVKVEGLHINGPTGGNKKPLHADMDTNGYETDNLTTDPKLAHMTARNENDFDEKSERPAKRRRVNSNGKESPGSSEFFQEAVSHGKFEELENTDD
inactive: [1] -0.041 | [2] -0.067 | [3] -0.015 | [4] -0.04 | [5] -0.023 | [6] -0.039 | [7] -0.001 | [8] 0.014 | [9] 0.011 | [10] -0.066 | [11] 0.009 | [12] -0.027 | [13] 0.035 | [14] -0.034 | [15] -0.012 | [16] -0.004 | [17] -0.021 | [18] 0.035 | [19] 0.026 | [20] -0.029

LMNB1 (UniProt P20700)
Sequence of UniProt P20700 (P20700 whole entry, looked up): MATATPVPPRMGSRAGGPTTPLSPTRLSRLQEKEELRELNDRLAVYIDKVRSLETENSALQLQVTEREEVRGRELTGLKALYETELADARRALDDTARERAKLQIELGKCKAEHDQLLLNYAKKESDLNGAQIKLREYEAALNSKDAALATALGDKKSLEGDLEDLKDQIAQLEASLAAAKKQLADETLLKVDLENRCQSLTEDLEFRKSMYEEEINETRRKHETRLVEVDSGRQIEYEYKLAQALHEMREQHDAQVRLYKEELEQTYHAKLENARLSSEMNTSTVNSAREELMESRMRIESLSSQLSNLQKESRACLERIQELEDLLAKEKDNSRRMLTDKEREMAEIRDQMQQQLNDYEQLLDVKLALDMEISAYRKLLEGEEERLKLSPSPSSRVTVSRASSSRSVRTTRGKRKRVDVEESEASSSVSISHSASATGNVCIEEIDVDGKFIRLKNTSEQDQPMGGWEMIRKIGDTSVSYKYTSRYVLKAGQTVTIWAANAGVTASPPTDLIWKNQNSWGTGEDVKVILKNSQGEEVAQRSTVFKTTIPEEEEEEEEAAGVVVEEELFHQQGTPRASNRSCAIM
inactive: [1] -0.034 | [2] 0.131 | [3] 0.053 | [4] 0.14 | [5] -0.075 | [6] -0.09 | [7] -0.002 | [8] 0.064 | [9] 0.087 | [10] 0.005 | [11] -0.01 | [12] 0.038 | [13] 0.108 | [14] -0.172 | [15] -0.018 | [16] -0.03 | [17] 0.096 | [18] -0.022 | [19] -0.003 | [20] 0.041

MIF (UniProt P14174)
Sequence of UniProt P14174 (P14174 whole entry, looked up): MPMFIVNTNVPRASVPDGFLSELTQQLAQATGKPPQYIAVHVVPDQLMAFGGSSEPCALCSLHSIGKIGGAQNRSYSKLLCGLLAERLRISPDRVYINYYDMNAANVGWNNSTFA
inactive: [1] 0.027 | [2] 0.024 | [3] 0.029 | [4] 0.043 | [5] 0.043 | [6] -0.082 | [7] 0.082 | [8] -0.043 | [9] -0.034 | [10] -0.141 | [11] -0.027 | [12] 0.025 | [13] 0.111 | [14] -0.048 | [15] 0.197 | [16] 0.079 | [17] -0.019 | [18] -0.025 | [19] -0.019 | [20] 0.055

LSS (UniProt P48449)
Sequence of UniProt P48449 (P48449 whole entry, looked up): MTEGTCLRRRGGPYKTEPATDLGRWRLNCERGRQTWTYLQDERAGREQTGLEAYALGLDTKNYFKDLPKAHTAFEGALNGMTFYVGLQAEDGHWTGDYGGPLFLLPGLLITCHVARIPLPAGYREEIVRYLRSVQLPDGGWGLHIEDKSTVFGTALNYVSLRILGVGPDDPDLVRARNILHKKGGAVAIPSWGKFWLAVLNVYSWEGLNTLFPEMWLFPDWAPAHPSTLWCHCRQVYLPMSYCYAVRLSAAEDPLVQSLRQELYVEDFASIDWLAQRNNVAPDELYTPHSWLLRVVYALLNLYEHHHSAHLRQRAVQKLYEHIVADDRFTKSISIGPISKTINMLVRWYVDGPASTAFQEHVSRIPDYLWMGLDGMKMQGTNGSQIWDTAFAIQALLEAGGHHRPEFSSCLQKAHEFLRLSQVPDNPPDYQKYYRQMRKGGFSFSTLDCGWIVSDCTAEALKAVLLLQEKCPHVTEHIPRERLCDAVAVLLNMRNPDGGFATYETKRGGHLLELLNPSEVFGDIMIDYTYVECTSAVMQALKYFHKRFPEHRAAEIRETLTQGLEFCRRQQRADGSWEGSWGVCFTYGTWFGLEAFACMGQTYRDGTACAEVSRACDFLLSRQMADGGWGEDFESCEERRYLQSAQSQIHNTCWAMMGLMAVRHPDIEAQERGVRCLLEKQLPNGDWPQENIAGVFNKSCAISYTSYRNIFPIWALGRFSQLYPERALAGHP
active: [12] 0.77
inactive: [1] 0.205 | [2] 0.026 | [3] -0.027 | [4] -0.116 | [5] 0.121 | [6] 0.16 | [7] 0.126 | [8] -0.014 | [9] 0.02 | [10] 0.07 | [11] 0.043 | [13] 0.081 | [14] 0.02 | [15] 0.044 | [16] 0.044 | [17] 0.103 | [18] 0.017 | [19] 0.024 | [20] 0.111

LTO1 (UniProt Q8WV07)
Sequence of UniProt Q8WV07 (Q8WV07 whole entry, looked up): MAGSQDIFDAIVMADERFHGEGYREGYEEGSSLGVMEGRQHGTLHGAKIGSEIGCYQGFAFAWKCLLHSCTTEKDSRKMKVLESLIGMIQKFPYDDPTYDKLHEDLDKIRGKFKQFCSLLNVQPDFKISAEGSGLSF
inactive: [1] -0.06 | [2] -0.06 | [3] 0.062 | [4] -0.093 | [5] 0.118 | [6] 0.036 | [7] 0.017 | [8] -0.001 | [9] -0.016 | [10] 0.038 | [11] 0.011 | [12] 0.048 | [13] -0.083 | [14] -0.063 | [15] 0.078 | [16] -0.026 | [17] -0.007 | [18] -0.042 | [19] 0.032 | [20] 0.051
